Screens deposited in PubChem BioAssay by National Center for Advancing Translational Sciences (NCATS).
A selection: hits, their analogues and other compounds. The true share with any hit is near 21%.
Pf growth 96h – P. falciparum growth inhibition at 96 hours | Potency, µM (titrated, usually from 28.7 µM), for inactives: at the highest dose activity change, negative = inhibition, hits mostly inhibitors | 320,000 compounds, 6.9% hits | P. falciparum luciferase reporter growth, 96 h; active = well fitted inhibition curve with a large enough effect; inconclusive = small, poorly fitted or top-dose-only effect, or another doubt; inactive = no such curve, though single readings can be large or run the other way; note: potency is the fitted concentration of half-maximal effect; % is set by controls: 0 for no effect and ±100 for the full control effect
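Plates of compound plus infected erythrocytes (2% hematocrit, 0.05% parasitemia final) incubate 96 hours, 37 C, 5% CO2. Detection reagent added; reduced luminescence from the parasites' luciferase reporter flags inhibition.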
Pf growth 48h – P. falciparum growth inhibition at 48 hours (one generation). Potency, µM (doses to about 28.7 µM), for inactives: at the highest dose activity change, negative = inhibition, usual class: inhibitors. 310,000 compounds, 5.9% hits. P. falciparum luciferase growth in erythrocytes, 48 h; active = well fitted inhibition curve with a large enough effect; inconclusive = small, poorly fitted or top-dose-only effect, or another doubt; inactive = no such curve, though single readings can be large or run the other way; note: potency is the fitted concentration of half-maximal effect; % is set by controls: 0 for no effect and ±100 for the full control effect
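Cell-based growth assay: transgenic P. falciparum expressing firefly luciferase, cultured in red cells within RPMI 1640 containing 0.5% w/v Albumax, 24 mM bicarbonate and gentamycin. A drop in luciferase activity indicates inhibition.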
Shiga inhibitor – blocks Shiga toxin action in Vero cells; Vero cells, Shiga toxin protein synthesis inhibition reporter; AID 2315; inhibition, % at 38.7 µM; 290,000 compounds, 9.2% hits; in the data active = inhibition mostly above about 28%, no sharp cut-off; inactive = mostly below about 43%; note: 0% is about no effect
SARS PLpro yeast – SARS-CoV PLP inhibition in yeast. S. cerevisiae expressing SARS-CoV PLpro, growth rescue. Potency, µM (highest dose often 32.9 µM), for inactives: top-dose activity, positive = growth rescue, most hits filed as activators. 330,000 compounds, 0.19% hits. AID 485353; note: potency is the fitted concentration of half-maximal effect; 0% is about no effect; nearly all actives have a fitted effect of over 55% in size
CHX counter – affects cycloheximide protein synthesis inhibition readout, counter-screen; cell reporter, cycloheximide protein synthesis inhibition counterscreen; max response, %; 300,000 compounds, 12% hits; AID 2314; in the data active = max response mostly above about 13%, no sharp cut-off; inactive = mostly below about 14%; note: read at 38.3 µM for the half of the compounds with a filed dose; 0% is about no effect
NS1 function inh – influenza NS1 inhibition | Potency, µM (titrated, usually from 46.1 µM), for the others: at the highest dose activity, positive = more growth | AID 2326 | 270,000 compounds, 0.4% hits; note: potency is the fitted concentration of half-maximal effect; actives are rising curves; nearly all actives have a fitted effect of over 50% in size
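Compounds were scored for reversing the slow growth caused by influenza A NS1 in S. cerevisiae, measured by optical density at 600 nm. Assay medium contained 2% galactose at pH 6.0; NS1-free yeast of the same strain were the positive control.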
* hit, by the source's call; i = inactive; ? = inconclusive; . = no result given; [ ] = remark or other dose. Unless noted, calls come from the whole dose curve.

SMILES	Pf growth 96h	Pf growth 48h	Shiga inhibitor	SARS PLpro yeast	CHX counter	NS1 function inh
O=C(CCc1ccccc1)Nc1ccccc1[N+](=O)[O-]	?	90.6%	53.5*	24.2%	26.1*	-9.8%
O=C(COC(=O)c1n[nH]c2ccccc12)Nc1cccc(S(=O)(=O)N2CCOCC2)c1	?	?	27.9	1.4%	5.7	.
CC(C)CCSc1nc(N)c(C#N)cc1C#N	-10.1%	11.7µM*	10.7	-13.9%	33.2*	-9.3%
CNS(=O)(=O)c1ccc(N=Cc2c(O)n(-c3ccccc3)c(=O)[nH]c2=O)cc1	0.0%	14.6%	3.0	13.1%	-2.6	.
COc1ccc(/C=C(\C#N)C(=O)OCC(=O)Nc2ccc(-c3nc4ccc(C)cc4s3)cc2)cc1	168.1%	91.3%	122.9*	0.3%	27.9*	0.2%
Cc1ccc(CN(C(=O)COc2ccc(C)c(C)c2)C2CCS(=O)(=O)C2)o1 (centres undefined)	?	2.1%	-6.2	9.2%	-5.9	-4.6%
CCc1ccc(OCC(=O)NC(=S)Nc2cccc(CO)c2)c(Br)c1	.	143.0%	41.1	-0.4%	22.4*	-7.6%
Cc1ccc(C(=O)N/N=C/c2c[nH]c3ccccc23)o1	-22.2%	44.9%	73.7*	0.8%	22.7*	-10.8%
C/C(=N\NC(=O)NC1CCCCC1)c1ccco1	27.5%	-10.9%	22.9	-0.1%	11.8*	.
NNC(=S)NCc1ccccc1	9.28µM*	?	-7.8	3.4%	-2.4	7.3%
CC1CN=C(c2cccn2Cc2ccc(F)cc2Cl)O1 (centres undefined)	207.1%	20.0%	-10.9	-3.5%	3.5	-3.7%
O=c1cc(CSc2n[nH]c(-c3ccncc3)n2)nc2sccn12	15.0%	-13.9%	-16.2	-0.4%	1.3	.
Cc1cc(-c2ccccc2C(=O)O)on1	8.6%	2.5%	-8.5	4.0%	-1.1	-9.1%
O=C(C[C@H]1C/C=C\CC[C@H](Cc2ccc(F)cc2)C(=O)OC[C@@H]2CCCN2C1=O)N[C@H](CO)Cc1ccccc1	.	.	.	-3.9%	.	.
COc1ccc2sc3ccccc3c(=O)c2c1OC	56.4%	122.1%	71.4*	-6.7%	33.6*	-76.9%
O=C1CN(C(=O)COC(=O)c2cccc(OCc3ccccc3)c2)c2ccccc2N1	?	?	20.2	11.3%	8.0	-38.1%
Cc1onc(NC(=O)CSCC(=O)O)c1Br	0.3%	24.9%	11.8	0.2%	-2.1	0.4%
COc1ccccc1-c1cc(C(=O)N/N=C/c2ccoc2)c2ccccc2n1	0.0%	9.28µM*	-8.0	-3.0%	9.0	?
COc1ccc(CC(C)Nc2cccc(SC)c2)cc1 (centres undefined)	8.28µM*	-1.9%	-3.3	-10.4%	-2.8	5.1%
O=C(NNC(=O)c1ccccc1Br)c1ccc2nc[nH]c2c1	-1.1%	16.9%	1.9	1.0%	5.5	14.5%
CN1C(=O)C(=O)/C(=C(/O)c2ccccc2)C1c1ccccc1 (centres undefined)	36.4%	-6.6%	1.6	3.2%	-2.8	10.6%
Cc1nnc(Sc2cc(C(=O)NCc3ccco3)c3ccccc3n2)s1	.	?	59.9	-3.3%	35.4*	-27.1%
CCC(C)N(C(=O)Cn1c(=O)cnc2ccccc21)C1CCS(=O)(=O)C1 (centres undefined)	0.2%	30.3%	.	2.2%	.	.
COc1cccc2sc(NNC(=O)COc3ccccc3)nc12	-41.2%[1.15 µM]	-6.5%	14.2	0.1%	-4.0	5.7%
Brc1ccc(OCCCN2CCOCC2)cc1	36.1%	.	29.9	5.5%	13.7*	-10.4%
SMILES	Pf growth 96h	Pf growth 48h	Shiga inhibitor	SARS PLpro yeast	CHX counter	NS1 function inh
CCOC(=O)c1ccc(NC(=O)c2sc3nc(N4CCOCC4)c4c(c3c2N)CCCC4)cc1	?	-8.0%	-4.9	-5.7%	-7.7	-2.3%
CC(=O)Nc1ccc(S(=O)(=O)Nc2nc3ccc(C)cc3s2)cc1	25.9%	30.5%	-6.9	2.4%	-3.8	0.7%
CCc1ccccc1NC(=O)c1cc(-c2cccs2)on1	217.4%	54.2%	38.1	-1.8%	17.3*	-26.5%
COc1ccc(OC)c(-n2c(SCC(=O)N3CCc4ccccc43)nc3c(c2=O)SCC3)c1	2.33µM*	?	-4.6	20.7%	-2.0	-59.8%
O=C(/C=C/c1ccoc1)c1ccccc1O	2.1%	35.4%	96.8*	-26.1%	44.1*	-4.2%
Cc1sc2c(c1C)CN(Cc1ccncc1)CN2C(=O)c1ccco1	?	.	64.1*	-6.0%	41.3*	-10.5%
Cc1ccc(Cn2ccc(NC(=O)c3cc(-c4cccs4)on3)n2)cc1	?	10.4µM*	-3.7	5.1%	-2.6	-1.9%
CN(C)c1nc(C(=O)O)nc(N2CCOCC2)n1	16.0%	13.2%	11.4	-0.9%	-2.7	-0.2%
COCCC(=O)N1CCC(C(=O)Nc2ccc(Oc3ccccc3)nc2)CC1	0.2%	19.7%	65.6*	-2.8%	63.0*	-5.6%
N#CC1=C(N)Oc2cc3ccccc3cc2C1c1cccs1 (centres undefined)	1.8%	-2.9%	-8.1	0.1%	-3.7	5.2%
O=C1C=C(c2ccc3c(c2)OCCO3)C[C@@H](c2ccc(F)cc2)C1	?	-19.0%	.	1.8%	.	.
CCc1cc(C(c2ccncc2)N2CCN(C)CC2)c(NC(=O)c2ccccc2)s1 (centres undefined)	?	13.1µM*	-5.3	-26.4%	4.5	-3.9%
O=C(C[n+]1cc(-c2ccc(Br)cc2)n2c1CCCCC2)c1ccccc1	?	1.65µM*	-12.2	1.2%	-3.3	.
Cc1ccc(NC(=O)CCc2c(C)nn(-c3ccc(N4CCOCC4)nn3)c2C)c(C)c1	237.8%	11.3%	35.1	-14.2%	-2.4	-4.7%
CCOC(=O)c1ccc(-c2ccc(/C=N/NC(=O)CN(c3ccccc3Br)S(C)(=O)=O)o2)cc1	25.9%	-62.8%	55.9*	8.9%	35.7*	-63.2%
Cc1ccc2nc(-c3ccc(NS(=O)(=O)c4ccc(F)cc4)cc3)sc2c1	139.9%	162.8%	158.6*	-77.6%	52.3*	-16.2%
CC1(C)Cc2c(c(N3CCOCC3)nc3sc(C(=O)Nc4ccc(Cl)cc4)c(N)c23)CO1	?	?	-11.0	-1.0%	7.6	11.4%
O=C(NCc1ccc(Cl)cc1)NCC(F)(F)F	-1.2%	0.5%	2.4	18.4%	-4.4	-4.5%
CCN(CC(=O)NCc1ccc(Cl)cc1)C(=O)CSCC(=O)Nc1ccc(C)cc1	-12.5%	-15.3%	.	-4.0%	.	.
